# Screening data from PubChem.
# DT40 TDP1 no CPT = qHTS for Inhibitors of human tyrosyl-DNA phosphodiesterase 1 (TDP1): qHTS in cells in absence of CPT | DT40 Tdp1-/- hTDP1 cells, no CPT, ATP luminescence, 48 h | actives 15% (n = 420,000) | AID 686978, 2013 | Potency, µM (highest dose often 46.2 µM), actives largely listed as inhibitors; also: nearly all actives have a fitted effect of over 55% in size
#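 Luminescent ATP content (CellTiter-Glo) served as the growth readout. Knockout chicken DT40 cells expressing human TDP1 were exposed to compounds without camptothecin for a minimum 48 hr at 37 °C.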
# TDP1 block = qHTS Assay for Inhibitors of Tyrosyl-DNA Phosphodiesterase (TDP1). Potency, µM (titrated, usually from 130 µM), most hits filed as inhibitors. actives 0.28% (n = 350,000). AID 485290, 2010. recombinant TDP1, AlphaScreen DNA substrate cleavage. Tyrosyl-DNA phosphodiesterase 1 (Homo sapiens), Q9NUW8; also: nearly all actives have a fitted effect of over 40% in size
# Target sequence (Q9NUW8 whole entry, looked up): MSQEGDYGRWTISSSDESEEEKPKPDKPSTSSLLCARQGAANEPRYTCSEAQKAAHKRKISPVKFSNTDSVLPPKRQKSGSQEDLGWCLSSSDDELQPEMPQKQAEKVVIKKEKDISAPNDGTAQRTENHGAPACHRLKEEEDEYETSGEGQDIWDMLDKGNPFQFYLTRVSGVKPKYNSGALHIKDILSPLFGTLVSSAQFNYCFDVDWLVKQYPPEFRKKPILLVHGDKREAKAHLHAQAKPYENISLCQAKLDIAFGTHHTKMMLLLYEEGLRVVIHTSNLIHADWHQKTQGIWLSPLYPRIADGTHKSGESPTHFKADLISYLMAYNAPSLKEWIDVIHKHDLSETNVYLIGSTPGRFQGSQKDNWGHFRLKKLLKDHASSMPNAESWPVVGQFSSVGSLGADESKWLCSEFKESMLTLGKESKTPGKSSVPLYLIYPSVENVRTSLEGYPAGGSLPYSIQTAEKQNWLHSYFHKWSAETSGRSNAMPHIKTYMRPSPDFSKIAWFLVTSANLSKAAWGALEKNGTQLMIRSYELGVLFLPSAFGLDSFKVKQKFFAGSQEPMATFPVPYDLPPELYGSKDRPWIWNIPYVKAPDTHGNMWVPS
#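 Signal: AlphaScreen proximity between streptavidin donor and anti-FITC acceptor beads on intact substrate. Reaction: Tdp1 1 nM, substrate 15 nM final, 5 min RT after 15 min compound preincubation.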
# TGFb inhibitor = qHTS for Inhibitors of TGF-b. Potency, µM (highest dose often 46.1 µM), actives largely listed as inhibitors. AID 588855, 2011. actives 1.2% (n = 410,000). HepG2 CAGA-GFP TGF-b/SMAD3 reporter, GFP fluorescence, 18 h; TGF-beta stimulated, 500 pg/mL final; also: nearly all actives have a fitted effect of over 65% in size
#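 HEPG2 CAGA-GFP, 1000 cells/well; 2 h settle, 37 C; cpd via pin tool; TGF-b 500 pg/mL final; 18 h, 37 C; GFP imaging ex488/em500-530; %Activity normalised to -TGF-b and +DMSO controls; CRC fit, curve class.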
# HepG2 viability = qHTS for Inhibitors of TGF-b: Cytotox Counterscreen; Potency, µM (doses to about 46.1 µM), most hits filed as cytotoxic; actives 0.76% (n = 410,000); HepG2 CAGA-GFP viability, ATP luminescence, 18 h
#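 CellTiter-Glo luminescence gave cytotoxicity after 18 hours at 37 degrees C. The cells were HepG2 CAGA-GFP in 1% FBS DMEM, stimulated with 500 pg/mL TGF-beta after compound addition. %Activity was normalised to no-cell wells (complete cell-killing) and DMSO (no toxicity), and curves were fitted and classified.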
# TDP1 cell CPT = qHTS for Inhibitors of human tyrosyl-DNA phosphodiesterase 1 (TDP1): qHTS in cells in presence of CPT; chicken DT40 Tdp1-/-;hTDP1 cells + 20 nM CPT, ATP luminescence, 48 h; Potency, µM (highest dose often 46.2 µM), usual class: inhibitors; actives 12% (n = 420,000); also: nearly all actives have a fitted effect of over 55% in size
#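 Cell growth measured by CellTiter-Glo luminescence after a minimum 48 h, 37 C compound exposure with 20 nM CPT in Tdp1-knockout DT40 cells stably expressing hTDP1, seeded 400/well; qHTS titration format.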
# IL-1B inflam inh = qHTS for Inhibitors of Inflammasome Signaling: IL-1-beta AlphaLISA Primary Screen. activity change, % at 57.5 µM. THP-1 LPS/ATP IL-1B secretion, AlphaLISA, 16 h; active compounds read low. actives 4.7% (n = 360,000); in the data active = activity change below about -50%; inconclusive = mostly about -30% to -49%
#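 THP-1 cells pretreated 1 hr with compounds (up to 57.5 uM final), then stimulated with LPS (250 ng/mL final) plus ATP (1.25 mM final); secreted IL-1B measured by AlphaLISA after 16 hr, decreased signal indicating inhibition.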
# Numbers stand for hits; – = inactive; ? = inconclusive; · = no result given; ! = a repeat was not active; [ ] = another dose, or the depositor's remark. A selection: hits, their analogues and other compounds. The true share with any hit is near 18%. Unless noted, calls follow the shape of the dose curve; as a rule, active = well fitted curve in the direction sought with a large enough effect; inconclusive = small, poorly fitted or top-dose-only effect, or another doubt; inactive = no such curve, though single readings can be large; an effect the other way counts as inactive or inconclusive.
SMILES,DT40 TDP1 no CPT,TDP1 block,TGFb inhibitor,HepG2 viability,TDP1 cell CPT,IL-1B inflam inh
Cc1cc(C)c2cc(CN(Cc3ccco3)C(=O)NCc3ccccc3)c(=O)[nH]c2c1,–,–,?,–,–,-58
COCCN1C=C2C(=O)C(C)(OC(=O)CCc3ccccc3)C(=O)C=C2C=C1c1ccc(C#N)cc1 (stereo not drawn),–,–[21 µM],–,–,?,–
COc1ccc(Oc2nc3c(C)cccn3c(=O)c2/C=C(\C#N)C(N)=O)cc1,1.8µM,–,–,–,?,–
CCn1nc(C)c(C(=O)Nc2cc(Oc3cc(C)cc(C)c3)cc([N+](=O)[O-])c2)c1C,20.6µM,–,14.1µM,–,?,–
COc1cc(/C=C/c2nc3ccccc3c(=O)[nH]2)ccc1O,16µM,·,–,–,?,?
Cc1ncc(CO)c(/C=N/NC(=O)c2ccc(Br)cc2)c1O,·,–,·,·,·,·
O=[N+]([O-])c1cccc(-n2cc3ccc([N+](=O)[O-])cc3n2)c1,–,–,–,–,–,–
COc1cc(C2c3cc4c(cc3OC(N3CCCCC3)C2C)OCO4)cc(OC)c1O (stereo not drawn),?,·,–,–,?,–
COc1ccc(-n2c(=O)c3c4c(sc3n3c(SC(C)C)nnc23)COC(C(C)C)C4)cc1 (stereo not drawn),?,–,–,–,?,·
O=S(=O)(Nc1cccnc1)c1cccc2ccccc12,·,–,–,–,·,·
Cc1cc(C)n(-c2nc(NCC3CCCO3)c3c4c(sc3n2)COC(C)(C)C4)n1 (stereo not drawn),3.66µM,–,–,–,5.17µM,-50.7
O=C(c1ccco1)N1CCN(c2ncccn2)CC1,–,–,–,–,–,–
COc1ccc(/C=N/N2CCN(c3ccccc3)CC2)cc1Br,–,·,–,–,–,-55.0
CC1Cc2ccccc2N1C(=O)CN1CCN(S(=O)(=O)c2cccs2)CC1 (stereo not drawn),15µM,–,–,–,?,–
CCOc1ccc(/C=C/C2=Cc3c(sc(NC(=O)CSc4n[nH]c(N)n4)c3C#N)C(C)(C)C2)cc1,15µM,–,–,20µM,13µM,-93
Cc1noc(C)c1COc1ccccc1C(=O)NCCc1ccc(Cl)cc1,?,–,–,–,?,-68.9
O=C(NCCS(=O)(=O)N1CCN(c2ccccc2F)CC1)c1c(F)cccc1F,–,·,–,–,–,–
N#Cc1c(Cl)nsc1NCCN1CCOCC1,–,·,–,–,?,–
CCOCC(=O)N1CCN(c2cccc(Cl)c2)CC1,?,–,–,–,–,–
COc1cccc(-c2cc(C(=O)Nc3ccncc3)c3ccccc3n2)c1,16µM,–,–,–,?,–
Nc1[nH]c(C(=O)c2ccccc2)c(-c2ccc([N+](=O)[O-])cc2)c1C(=O)NCCc1c[nH]c2ccccc12,15µM,·,·,·,23µM,–
O=C1CCCC(O)=C1N=Nc1ccc(C(=O)O)cc1,–,2.2µM,–,–,–,–
Cc1c(C=O)c2ccccc2n1CC(=O)NC(C)c1ccccc1 (stereo not drawn),23.1µM,–,–,–,?,–
COc1ccc(CC(=O)NCc2nc3cccnc3n2Cc2ccc(F)cc2)cc1OC,?,–,–,–,–,·
Cc1ccc(S(=O)(=O)N2CCc3ccccc3C2)cc1C,–,·,–,–,–,–
SMILES,DT40 TDP1 no CPT,TDP1 block,TGFb inhibitor,HepG2 viability,TDP1 cell CPT,IL-1B inflam inh
CCCn1c(-c2cc(OC)c(OC)c(OC)c2)nc2c1c(=O)[nH]c(=O)n2Cc1ccccc1,–,–[0.0935 µM],–,–,3.3µM,–
COc1cc2c(cc1OC)C(c1ccc(Br)cc1)N(C(=O)c1ccccc1C(=O)O)CC2 (stereo not drawn),–,–,–,–,–,–
O=c1c2ccccc2nc(N/N=C/c2c(O)ccc3ccccc23)n1O,5.17µM,–,–,–,3.66µM,–
CC1=C(SCc2ccccc2)C(=O)c2ccccc2C1=O,3.3µM,·,7.9µM,13µM,2.6µM,-70
CCOC(=O)N1CCC(n2c(SCC(=O)Nc3ccccc3OC)nc3ccccc3c2=O)CC1,?,–,?,–,?,–
CCOc1ccc(-c2c(C)nn3c(C)c(C(=O)NCCc4ccc(Cl)cc4)cnc23)cc1OCC,6.5µM,–,–,–,15µM,·
Cc1ccc(NC2CCCN(C(=O)CCc3scnc3C)C2)cc1C (stereo not drawn),–,–,–,–,?,–
C=CCOC(=O)C1=C[C@@H](c2cn(C(C)=O)c3ccccc23)C[C@@H](OCc2ccc(CO)cc2)O1,?,·,?,–,?,–
CCCN(CC(=O)Nc1ccccc1OC)C(=O)C1CCCC1,21µM,–,–,–,?,–
COCCCN(C(=O)CSCc1c(C)noc1C)c1c(N)n(Cc2ccccc2)c(=O)[nH]c1=O,–,–[0.505 µM],–,–,–,–
CCOC(=O)CSc1nc2c([nH]c3ccccc32)c(=O)n1-c1ccc(OC)cc1,?,–,–,–,–,·
CCOc1ccc(Nc2ncnc3c2c(-c2ccccc2)cn3-c2cccc(C)c2)cc1,–,–,–,–,–,·
CC(C)c1ccc(CNn2cnnc2)cc1,?,·,–,–,–,–
COc1cc(C(=O)NCCC(=O)NC2CCCc3ccccc32)cc(OC)c1OC (stereo not drawn),–,–,–,–,–,–
CCOc1ccc(CCNC(=O)C2CCN(C(=O)N3CC(CC)Oc4ccc(C)cc43)CC2)cc1 (stereo not drawn),?,–,–,–,?,·
S=C(Nc1ccc(Cl)cc1Cl)NC1CCN(Cc2ccccc2)CC1,16µM,–,?,–,21µM,–
Cc1nc(C(=O)Nc2ccc(Cl)cc2)sc1C1(C)CC(c2cccc([N+](=O)[O-])c2)=NO1 (stereo not drawn),?,·,–,–,?,–
O=C1CN(C(=O)COC(=O)c2ccc(N3CCCCCC3)c([N+](=O)[O-])c2)c2ccccc2N1,–,–,–,–,–,–
